High-throughput results: PubChem BioAssay, The Scripps Research Institute Molecular Screening Center
FBW7 act: activators of human E3 ligase FBW7. AID 1259310. AlphaScreen FBW7–phospho-cyclin E peptide binding, activator screen. 650,000 tested, 0.13% active. Q969H0. normalized activity (activation), % at 26.1 µM; in the data active means normalized activity above about 1.9%;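 further: purified mutant Fbw7 with reduced substrate affinity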
Target sequence (Q969H0 whole entry, looked up): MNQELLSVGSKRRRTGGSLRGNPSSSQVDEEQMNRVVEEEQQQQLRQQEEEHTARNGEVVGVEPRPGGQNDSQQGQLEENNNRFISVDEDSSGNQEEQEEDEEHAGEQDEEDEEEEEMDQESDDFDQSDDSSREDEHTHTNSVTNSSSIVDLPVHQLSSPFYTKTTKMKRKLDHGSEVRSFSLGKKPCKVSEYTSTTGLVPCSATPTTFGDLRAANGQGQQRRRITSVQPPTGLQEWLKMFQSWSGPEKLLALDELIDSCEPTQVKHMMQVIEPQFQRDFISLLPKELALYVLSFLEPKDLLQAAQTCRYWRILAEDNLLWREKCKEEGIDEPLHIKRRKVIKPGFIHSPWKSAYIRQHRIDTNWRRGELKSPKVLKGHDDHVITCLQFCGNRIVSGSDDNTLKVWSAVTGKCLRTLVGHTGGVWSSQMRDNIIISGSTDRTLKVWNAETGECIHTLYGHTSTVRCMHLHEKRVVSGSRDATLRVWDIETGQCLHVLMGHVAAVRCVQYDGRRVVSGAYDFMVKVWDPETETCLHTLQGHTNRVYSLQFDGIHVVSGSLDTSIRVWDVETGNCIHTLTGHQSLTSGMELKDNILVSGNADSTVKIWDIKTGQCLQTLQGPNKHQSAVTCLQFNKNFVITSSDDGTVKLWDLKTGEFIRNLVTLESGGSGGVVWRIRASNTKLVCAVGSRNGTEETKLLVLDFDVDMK
MITF inh: human MITF inhibition, primary screen. O75030. AlphaScreen MITF homodimerization, bead proximity signal. inhibition, % at 2.6 µM. 650,000 tested, 0.91% active; in the data active means inhibition above about 50%;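 further: 0% = vehicle wells with protein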
TEAD-YAP block: TEAD-YAP interaction inhibition; inhibition, % at 9.12 µM; 640,000 tested, 1.4% active; AID 1259422; HEK-TIYL cells, TEAD-Gal4/YAP UAS-luciferase luminescence; in the data active means inhibition above about 32%;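 further: 0% = median of test compound wells and 100% = reference inhibitor wells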
GPR151 ag: human GPR151 activation; PathHunter beta-arrestin GPR151 cells, luminescence; activation, % at 11.2 µM; Q8TDV0; 650,000 tested, 1% active; in the data active means activation above about 4.9%;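 further: 0% = median of compound wells and 100% = cells with positive control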
GPR151 conf act: human GPR151 activation, confirmation screen | shares compounds with GPR151 ag | 6,700 tested, under 10 active | GPR151 PathHunter beta-arrestin cells, luminescence, 90 min; % of EA-reagent control over plate median | activation, % at 11.2 µM;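 active means mean percent activation across replicates above the confirmation screen cutoff of 4.91%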
GPR119 ag: counter-screen for GPR151 activators: effect on human GPR119 | shares compounds with GPR151 ag | GPR119 PathHunter beta-arrestin cells, luminescence, 90 min; 0 = compound-well median, 100 = enzyme-acceptor control | activation, % at 11.2 µM | 6,700 tested, 0.3% active | AID 1508611;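 active means mean percent activation in the counterscreen above 29.09%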;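 further: counterscreen on off-target GPR119 to flag nonselective hits from the GPR151 activator screen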
* = called active by the depositor; · = no result shown; ! = repeats disagree. Compounds with a hit are over-represented: about 3.5% of the library has one in this group of screens.

SMILES | FBW7 act | MITF inh | TEAD-YAP block | GPR151 ag | GPR151 conf act | GPR119 ag
CC(=O)Oc1cccc2ccc(=O)[nH]c12 | 0.1 | 1.6 | -2.4 | 0.0 | · | ·
Cc1ccc(OCC(=O)N(C)C2CCCCC2)cc1C | -0.2 | -5.0 | -73.1 | 5.0* | -0.9 | 6.9
CC(=O)Nc1cc(S(=O)(=O)O)cc([N+](=O)[O-])c1O | -0.2 | 4.3 | 1.5 | -0.4 | · | ·
CC(=O)Nc1ccc(NC(=O)C(C)Sc2ccccc2)cc1 (centres undefined) | 0.0 | 8.8 | -13.8 | 11.4* | 0.2 | 6.5
CCCN1C(=O)C(O)(CC(=O)c2cccc(OC)c2)c2cc(Br)ccc21 (centres undefined) | 0.2 | -4.2 | 1.8 | 0.6 | · | ·
CCc1nc2sc(C(c3ccc(OC)c(OC)c3)N3CCCCC3)c(O)n2n1 (centres undefined) | 0.2 | -12.8 | -2.1 | 0.0 | · | ·
COc1ccc(OCC(=O)N2CCN(C(=O)c3ccccc3)CC2)cc1 | -0.1 | 9.0 | -2.8 | 8.4* | 0.5 | 10.1
C/C(=N\NC(=O)CCC(=O)Nc1ccc(I)cc1)c1ccc(C)cc1 | 0.1 | 16.7 | -3.2 | -0.2 | · | ·
O=C(NCc1ccccc1)c1ccc2nc(N3CCc4ccccc4C3)sc2c1 | -0.1 | -0.7 | -62.8 | 5.6* | 0.4 | -0.5
Cc1c(-c2ccccc2)oc2c(C(=O)OCC(=O)NC(=O)NC(C)C)cccc2c1=O | 0.1 | 1.9 | -9.9 | -0.4 | · | ·
Cc1ccc(S(=O)(=O)N2c3ccccc3CC2C)cc1 (centres undefined) | 0.1 | -10.5 | 3.9 | -0.7 | · | ·
CCc1ccccc1NC(=O)c1ccc(F)c(S(=O)(=O)N2CCCCC2C)c1 (centres undefined) | 0.1 | 6.9 | -8.1 | 6.7* | -0.6 | -15.0
O=C(Cc1ccc(F)cc1)NCC(c1ccsc1)N1CCCCCC1 (centres undefined) | -0.1 | -3.2 | -10.2 | 6.9* | -0.1 | -6.7
COc1ccc(C2/C(=C(/O)c3ccc(F)cc3)C(=O)C(=O)N2CCCCCC(=O)O)c(OC)c1 (centres undefined) | -0.2 | -9.5 | -9.8 | 1.5 | · | ·
O=C(Nc1cc(-c2cccs2)nn1CCO)C1CCC1 | -0.3 | -1.0 | -0.2 | -0.4 | · | ·
CCCOc1ccc(C(=O)Nc2sc3c(c2C(=O)OCC)CCCC3)cc1 | 0.6 | 9.1 | -1.6 | 7.4* | -0.4 | 7.7
CCOc1cccc(C2C(C(=O)OC)=C(C)Nc3nnnn32)c1 (centres undefined) | -0.2 | 1.2 | -8.9 | -0.2 | · | ·
COc1ccc(CCn2c(C)c3c(=O)n(-c4nc5ccccc5s4)[nH]c3cc2=O)cc1 | -0.1 | 25.1 | 2.4 | 1.3 | · | ·
CC(=O)c1ccc(OCCN2CCCCC2)cc1 | -0.3 | 31.8 | -3.0 | -0.2 | · | ·
CC(C)N(C)Cc1nnnn1CC(=O)NCC(c1ccccc1)c1ccccc1 | 0.0 | -1.1 | 7.5 | -1.1 | · | ·
O=C(OCc1cccc([N+](=O)[O-])c1)c1cc(Cl)ccc1O | -0.4 | -9.7 | 18.8 | 7.2* | 0.3 | -3.3
Cc1cccc(NC(=O)c2cc(N3C(=O)CCC3=O)ccc2N2CCCCC2)c1 | -0.1 | -14.5 | 3.7 | 8.2* | 0.0 | 8.5
CCN1C(=O)/C(=C/c2cc(C)n(C3CCCC3)c2C)C(=O)NC1=S | 0.0 | 21.0 | -0.1 | 6.3* | -0.5 | -11.3
O=C(CC(=O)Nc1ccc(C(=O)NC2CCCCC2)cc1)Nc1ccc(C(=O)NC2CCCCC2)cc1 | 0.1 | -0.3 | 0.3 | -0.8 | · | ·
N#C/C(=C/c1ccc(N2CCOCC2)c([N+](=O)[O-])c1)c1nc2ccccc2[nH]1 | -0.1 | -25.3 | -18.9 | 5.2* | -1.6 | -6.1
SMILES | FBW7 act | MITF inh | TEAD-YAP block | GPR151 ag | GPR151 conf act | GPR119 ag
Cn1ccc2cc(-c3cc(C(=O)NC4CC4)ccn3)ccc21 | 0.0 | 12.1 | 10.3 | 22.0* | 0.3 | 0.4
N/C(=N\OC(=O)c1ccc(F)cc1)c1cccc(Br)c1 | -0.1 | -4.7 | -2.4 | 0.0 | · | ·
CCc1c(C)sc(NC(=S)NCc2ccc(S(N)(=O)=O)cc2)c1C(=O)OC | 0.0 | 12.0 | -5.5 | 6.3* | -1.0 | -12.1
FC(F)(F)c1ccc(Cl)c(NC2=NCCCCC2)c1 | -0.1 | 10.8 | 3.2 | 6.1* | -1.3 | -8.4
COCCCNc1nc(CN2CCOCC2)nc2ccc(C)cc12 | 0.4 | 13.0 | -11.4 | 1.9 | · | ·
CCOc1ccc(C(=O)NC(=S)Nc2ccccc2C(=O)OC)cc1 | 0.0 | 6.5 | -4.4 | 6.8* | 0.9 | -9.0
Cc1cc(Nc2cc(F)ccc2C)n2nc(C)nc2n1 | 0.2 | 16.1 | 14.7 | 7.1* | -0.9 | -6.3
COc1ccc2c(c1)-c1c(ssc1=S)C(C)(C)N2C(=O)Cc1ccccc1 | -0.8 | 15.7 | -16.2 | 6.3* | 0.8 | 10.3
O=C(O)CC1NC(=O)c2ccc(Br)cc21 (centres undefined) | 0.5 | 15.1 | 4.1 | 18.0* | -0.4 | -8.6
COC(=O)COc1ccc(S(=O)(=O)Nc2ccc(S(N)(=O)=O)cc2)cc1C | 0.1 | 3.4 | -6.1 | 5.9* | 0.9 | -0.9
COc1ccc(NC(=O)c2cc(Br)ccc2Cl)cc1Cl | -0.6 | -0.5 | -20.6 | -0.4 | · | ·
Cc1nc(NC(=O)c2ccccc2)sc1-c1csc(Nc2cccc(Cl)c2C)n1 | -0.1 | -16.1 | -11.1 | -6.4 | · | ·
COc1cccc(N2CCN(C(=O)c3cnn4c(C)c(Cc5cc(C)ccc5C)c(C)nc34)CC2)c1 | 0.0 | 3.4 | -11.7 | 0.4 | · | ·
CCOC(=O)N1CCN(C(=O)CN(c2cccc(C)c2C)S(=O)(=O)c2ccccc2)CC1 | -0.2 | -7.0 | -1.7 | -0.1 | · | ·
Cc1nccn1CCNC(=O)c1cccc2ccccc12 | -0.2 | -0.7 | 0.8 | 6.0* | -0.8 | -9.8
CCCNC(=O)N1CCC2(CC1)CC(=O)c1cc(C)ccc1O2 | -0.1 | 11.5 | 5.1 | 0.2 | · | ·
CCOc1ccc(C(=O)Oc2coc(CSc3nccn3C)cc2=O)cc1 | -0.1 | 3.2 | 8.2 | 2.4 | · | ·
CC1CN(c2cc(N3CCOCC3)c(F)cc2[N+](=O)[O-])CCN1C(=O)c1cccs1 (centres undefined) | -0.2 | 0.4 | -18.8 | 7.6* | -0.1 | -0.2
CC(=O)Nc1ccc(S(=O)(=O)c2ccc(NC(C)=O)c([N+](=O)[O-])c2)cc1[N+](=O)[O-] | 0.7 | 14.7 | 4.5 | 7.5* | 1.3 | 9.9
C/C(=C\C(=O)c1cccnc1)NCc1ccc(F)cc1 | -0.1 | 4.0 | 4.3 | 1.4 | · | ·
COc1cc(Nc2nc(C)cc(NC3CC3)n2)cc(OC)c1OC | -0.1 | 3.2 | 11.0 | 5.9* | 0.6 | 0.9
CCOc1nc(NCCC2=CCCCC2)nc(OCC)n1 | 0.2 | -3.3 | -7.0 | 9.8* | 0.7 | -8.9
CC(=O)Nc1ncc(Cc2ccc(Cl)cc2)s1 | 0.1 | 1.7 | 11.1 | 1.9 | · | ·
O=C1CSC(=S)N1CCCCCCN1C(=O)CSC1=S | -0.2 | -17.0 | -4.6 | -0.4 | · | ·
Cn1c(=O)c2c(nc(SCc3ccccc3F)n2C)n(C)c1=O | 0.0 | 0.5 | 7.3 | 4.9* | 0.8 | 12.5
COCCOC(=O)C1=C(C)Nc2ncnn2C1c1cccc(OC)c1 (centres undefined) | -0.2 | 4.3 | 11.9 | 5.8* | -0.5 | -6.2
